Screen size: about 320,000 compounds; about 22,000 (6.9%) were called active. Entries that show only a call come without a potency. Inconclusive results (about 27%) are left out. Calls come from the whole dose curve; as a rule, active = well fitted inhibition curve with a large enough effect; inconclusive = small, poorly fitted or top-dose-only effect, or another doubt; inactive = no such curve, though single readings can be large or run the other way. The sample as a whole holds a higher share of actives than the screen did.
Potency is the fitted concentration of half-maximal effect.

The nature of this assay: Primary qHTS for delayed death inhibitors of the malarial parasite plastid, 96 hour incubation. To be noted: P. falciparum luciferase reporter growth; series mostly up to 28.7 µM. In outline:
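Plates of compound plus infected erythrocytes (2% hematocrit, 0.05% parasitemia final) incubate 96 hours, 37 C, 5% CO2. Detection reagent added; reduced luminescence from the parasites' luciferase reporter flags inhibition.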
(In qHTS, concentration-response curves come from the screen itself.)
In the case of `Cc1ccc(N2CCN(c3ccc([N+](=O)[O-])cn3)CC2)c(C)c1`, the Potency result is “inactive”.
With `Cc1ccc(Cl)c(OCC(=O)N(C)CC(=O)Nc2ccc(N3CCOCC3)cc2)c1` the entry was “inactive”; with `Cc1[nH]c(C)c(S(=O)(=O)N2CCN(c3cccc(C(F)(F)F)c3)CC2)c1C(=O)N1CCCC1`, “inactive”; with `Cc1ccc(CN2CCNC(=O)C2CC(=O)NCc2csc(C(C)C)n2)cc1` (stereo unspecified), 11.7 µM (active).
As to `CCOc1ccc(NS(=O)(=O)c2ccc(Cl)c(C(=O)N(C)Cc3cccnc3)c2)cc1`, the Potency entry was “inactive”.
As for `COc1ccccc1Oc1ccc(N2CC(C(=O)OCC(=O)c3ccc(F)cc3)CC2=O)cc1` (stereo unspecified), the Potency result is “inactive”.
Take `CCOc1ccc(/C=C/C(=O)N(CC)CC(=O)NCc2cccs2)cc1OC`: the Potency result was “inactive”.
As for `Cc1ccc(CC2C(=O)N(c3ccc(F)cc3)C(=O)C2C)cc1` (stereo unspecified), the Potency result is “inactive”.
Turning to `CC12C(=O)N(c3ccccc3)C(=O)C1C(c1ccccc1)N1CCCN12` (stereo unspecified), the Potency result is “inactive”.
With `COc1ccc(CNC(=O)c2ccc3oc(C(C)C)nc3c2)cc1`, the Potency entry was “inactive”.
As for `Oc1ccc(CN2CCN(c3ncccn3)CC2)cc1`, the Potency result was “inactive”.
For `CCOC(=O)CN(Cc1ccc(OC)c(OC)c1)S(=O)(=O)c1ccc(OC)cc1`, the Potency is 9.28 µM (active).
As for `COc1ccc(CN2CCCC(N3CCc4ccccc4C3)C2)c(O)c1` (stereo unspecified), the Potency is 8.28 µM (active).
Turning to `O=C(CN1C(=O)S/C(=C\c2ccccc2Cl)C1=O)NC1C=CS(=O)(=O)C1` (stereo unspecified), the Potency entry is “inactive”.
For the molecule `O=C(NCCc1ccc(Cl)cc1)C1CCCN1C(=O)NCc1ccccc1` (stereo unspecified), the Potency entry is “inactive”.
Consider `C/C=C(/C)C(=O)Nc1cccc(C2=NOC3(C2)C[C@@H](C(N)=O)N(C(=O)C2(C)CC2)C3)c1` (stereo partly specified), for which the Potency entry was “inactive”.
With `CC(C)(C)c1ccc(CN2C(=O)c3ccccc3S2(=O)=O)cc1` the entry was “inactive”.
With `O=C(CSc1ncn[nH]1)Nc1nc(-c2cccc([N+](=O)[O-])c2)cs1`, the Potency result was “inactive”.
Take `O=C(NCCc1nnc2ccc(SCC(=O)N3CCOCC3)nn12)c1ccccc1`: the Potency result is “inactive”.
The result for `CC1CCCCN1S(=O)(=O)CCNC(=O)c1ccccc1` (stereo unspecified) reads “inactive”; that for `CCCCOC(=O)Nc1sc2nc(C)cc(C)c2c1-n1cccc1`, “inactive”; that for `Nc1nnc(SCC(=O)NC2CCCc3ccccc32)s1` (stereo unspecified), “inactive”.
In the case of `Cc1ccc(C)c(NC(=O)COC(=O)Cn2c(C)csc2=O)c1`, the Potency result is “inactive”.
Turning to `COc1ccc(C2/C(=C(/O)c3ccc4c(c3)CC(C)O4)C(=O)C(=O)N2Cc2ccncc2)cc1` (stereo unspecified), the Potency entry is “inactive”.
`Cn1c(=NC(=O)CSCC(=O)N2CCOCC2)sc2ccccc21`: the Potency result is “inactive”.
For `COc1ccc(S(=O)(=O)NNC(=O)Nc2ccc(C)cc2)c(OC)c1`, the Potency result was “inactive”.
With `O=C(c1ccc(Cl)s1)N(Cc1nnc(-c2ccccc2Cl)o1)C1CC1` the entry was “inactive”; with `CCCCOc1ccc(CSC(=N)N)cc1[N+](=O)[O-]`, 2.33 µM (active).
On to `OC(COc1ccc(F)cc1Cl)CN1CCc2ccccc2C1` (stereo unspecified), for which the Potency entry is “inactive”.
For the molecule `CC(=O)c1cc(CN2CCC(n3nccc3NC(=O)c3ccccc3Cl)CC2)cs1`, the Potency entry was “inactive”.
Regarding `CCOc1ccc(C(=O)NC2CCN(C(=O)Nc3ccccc3OC)CC2)cc1`, the Potency entry is “inactive”.
With `Cc1ccc(C(=O)NCC(=O)OCC(=O)Nc2cccc(S(=O)(=O)N3CCCC3)c2)cc1C`, the Potency result was “inactive”.
Consider `O=C(Cc1nc2ccccc2[nH]c1=O)c1ccc(Cl)cc1`, for which the Potency entry is “inactive”.
Take `CCOc1ccc(NC(=S)N2CCCCCC2)cc1`: the Potency result is “inactive”.
With `CCOc1cc2[nH]c(=S)n(Cc3ccc(C(=O)N4CCN(C)CC4)cc3)c(=O)c2cc1OCC` the entry was “inactive”; with `COc1ccc2nc(N3CCN(C(=O)c4ccc([N+](=O)[O-])o4)CC3)sc2c1`, 0.738 µM (active); with `O=C(NCCCN1CCOCC1)c1cc(-c2cccc(O)c2)on1`, “inactive”.
Regarding `CC(=O)Nc1ccc(NC(=O)[C@@H](NC(=O)c2cccc(C)c2)C(C)C)cc1`, the Potency entry was “inactive”.
For `COc1cccc(NC(=S)NCc2ccccn2)c1`, the Potency entry is “inactive”.
Take `COc1ccc(CCNC(=O)CN2C(=O)COc3ccc(S(=O)(=O)N4CCCC4)cc32)cc1OC`: the Potency result is “inactive”.
With `Cc1ccc(S(=O)(=O)n2cccc2CO)cc1`, the Potency entry is “inactive”.
Regarding `CN(C(=O)COC(=O)c1nc(Cl)ccc1Cl)C1CCS(=O)(=O)C1` (stereo unspecified), the Potency entry was “inactive”.
Turning to `Cc1ccc(C2CC(c3cccc(NS(C)(=O)=O)c3)=NN2S(C)(=O)=O)cc1` (stereo unspecified), the Potency entry is “inactive”.
Take `O=C(C1=C[C@H](c2ccc(C(F)(F)F)cc2)C[C@H](OCc2ccc(CO)cc2)O1)N1CCN(Cc2ccccc2)CC1`: the Potency was 13.1 µM (active).
With `O=C(Nc1cccc(Cl)c1)C1CCCN(c2cnccn2)C1` (stereo unspecified), the Potency entry was “inactive”.
On to `COc1ccc(N2C(=O)C(Cc3ccccc3)NC2=S)cc1` (stereo unspecified), for which the Potency entry is “inactive”.
For the molecule `COc1ccc(NS(=O)(=O)c2ccc(NC(C)=O)cc2)cc1OC`, the Potency result was “inactive”.
Take `CCN(CC)c1ccc(/C=N/NC(=O)CNC(=O)c2cccs2)cc1`: the Potency entry is “inactive”.
On to `CCCn1nnnc1NCc1ccc(CC)cc1`, for which the Potency result was “inactive”.
In the case of `CC(=O)Nc1ccc(/C=C/C(=O)c2ccccc2)cc1`, the Potency entry was “inactive”.
The result for `Cn1c(O)c(C=Nc2ccc3c(c2)CCC3)c(=O)n(C)c1=O` reads “inactive”.
`CC(C)N(C(=O)c1ccc(-c2ccccc2F)cc1)C(C)C`: the Potency is 4.65 µM (active).
In the case of `O=C(NCCCN1CCOCC1)c1ccc(N2CCCC2)c([N+](=O)[O-])c1`, the Potency result is “inactive”.
`CCC(C)C(=O)Nc1ccccc1N1CCN(c2ccc(F)cc2)CC1` (stereo unspecified): the Potency result is “inactive”.
The result for `COc1cccc(NC(=S)NCCCN2CCOCC2)c1` reads “inactive”; that for `COC(=O)c1cc2c(N)c(C(=O)c3ccc(Cl)cc3)sc2nc1C(OC)OC`, “inactive”.
Turning to `CN(CC(=O)Nc1ccccc1Cl)C(=O)c1ccccc1SCC(=O)N1CCCC1`, the Potency result was “inactive”.
As for `COCCN(C(=O)CCC(=O)Nc1ccccn1)C(C(=O)NCCC(C)C)c1ccc(OC)cc1` (stereo unspecified), the Potency is 0.522 µM (active).
Take `CCOC(=O)c1sc(N)c(C#N)c1COC(=O)C1=COCCO1`: the Potency result is “inactive”.
Take `CCCc1nc2c(c(=O)c3ccccc3n2C)c(=O)n1-c1cc(C)cc(C)c1`: the Potency is 5.86 µM (active).
`CCOc1ncccc1C(=O)OCC(=O)c1c[nH]c2ccccc12`: the Potency result was “inactive”.
In the case of `CCC(=O)Nc1ccccc1N1CCN(S(C)(=O)=O)CC1`, the Potency result was “inactive”.
Consider `Cc1nc2ccccc2n1CC(=O)N/N=C/c1cccnc1`, for which the Potency result is “inactive”.
For the molecule `O=C(Cc1ccccc1)N1N=C(c2ccncc2)CC1(O)C(F)(F)F` (stereo unspecified), the Potency is 13.1 µM (active).
The result for `CCOc1cc(/C=C/c2nc3ccccc3c(=O)[nH]2)cc(Br)c1OC` reads “inactive”.
In the case of `O=C(/C=C/Nc1ccc(S(=O)(=O)Nc2cnc3ccccc3n2)cc1)c1cccnc1`, the Potency result was “inactive”.
`Cc1ccccc1CNC(=O)CCC(=O)N1Cc2ccccc2Oc2ncccc21`: the Potency is 11.7 µM (active).
On to `O=c1c2cc([N+](=O)[O-])ccc2nc2n1CCC2`, for which the Potency result is “inactive”.
`O=C(COC(=O)CCc1nc2ccccc2c(=O)[nH]1)Nc1ccc(N2CCOCC2)cc1`: the Potency entry is “inactive”.
The result for `COc1ccc(/C=N/Nc2cc(N3CCOCC3)nc(C)n2)c(OC)c1` reads “inactive”; that for `Cc1ccc(-c2cc(C(=O)NCc3cn(C)nc3C)c3cc(Br)ccc3n2)cc1`, 13.1 µM (active); that for `CCOC(=O)CNc1nc(Cl)nc(Nc2ccc(OC)cc2OC)n1`, “inactive”.
Regarding `NS(=O)(=O)c1ccc2nc(NC(=O)CS(=O)(=O)c3ccc(F)cc3)sc2c1`, the Potency entry was “inactive”.
Regarding `COc1cc(NC(=O)C2=CC(c3ccco3)=NS(=O)(=O)N2C)cc(OC)c1OC`, the Potency entry is “inactive”.
Take `N#C/C(=C\c1ccc(-c2cccc([N+](=O)[O-])c2)o1)C(=O)NCCN1CCOCC1`: the Potency is 10.4 µM (active).
As for `Cc1ccc2c(c1)N(CC(=O)N1CCOCC1)C(=O)CO2`, the Potency entry was “inactive”.
For `N#CCc1ccc(NC(=O)c2ccccc2C(=O)Nc2ccc(CC#N)cc2)cc1`, the Potency entry was “inactive”.
In the case of `Cc1ccccc1-n1nc(C)c2cc(C(=O)NC3CC3)sc21`, the Potency is 5.22 µM (active).
For `Cc1ccc(C)c(C(=O)N2CCC(n3nccc3NC(=O)C3CC3)CC2)c1`, the Potency result was “inactive”.
On to `CCCNC(=O)c1ccccc1NC(=O)CSCc1ccc(OC)cc1`, for which the Potency entry was “inactive”.
As to `COc1ccccc1-c1nnc(SCC(=O)Nc2cc(C)on2)o1`, the Potency is 13.1 µM (active).
For the molecule `COc1ccc(CNC(=O)CN2C(=O)NC3(CCCc4sccc43)C2=O)cc1` (stereo unspecified), the Potency entry is “inactive”.
Take `COc1ccc(OC)c(/C=N/NC(=O)c2ccc[n+](CC(=O)c3ccccc3)c2)c1`: the Potency entry was “inactive”.
Take `Cc1cc(=O)cc(C)n1-c1ccc(Cl)c(Cl)c1`: the Potency result was “inactive”.
As for `CCn1c(=O)c(=O)n(CC)c2cc(N3CCCCC3)c(NC(=O)c3ccc(Cl)cc3)cc21`, the Potency entry is “inactive”.
For the molecule `Cc1ccc2c(c1)N(CC(=O)NCC1CCCO1)C(=O)CO2` (stereo unspecified), the Potency was 7.38 µM (active).
Turning to `Cc1cccc(NC(=O)C2CCN(S(=O)(=O)c3cccc4cccnc34)CC2)c1`, the Potency is 5.86 µM (active).
On to `Cc1sc2nc(SCCO)n(-c3ccccc3)c(=O)c2c1C`, for which the Potency was 10.4 µM (active).
The result for `O=C(NCc1cccc(Cl)c1)C1=CC=CN2CCS(=O)(=O)N=C12` reads “inactive”; that for `O=S(=O)([N-]c1nc2ccccc2nc1-[n+]1ccc(Cc2ccccc2)cc1)c1ccc(Br)s1`, 13.1 µM (active); that for `CCCOc1ccc(-c2c(C(=O)N/N=C/c3ccco3)nnn2-c2nonc2N)cc1`, “inactive”.
For the molecule `O=C(O)C1CCCN1S(=O)(=O)c1ccc(Br)cc1` (stereo unspecified), the Potency entry is “inactive”.
For `C=CCn1c(SCC(=O)NC23CC4CC(CC(C4)C2)C3)nc(O)cc1=O`, the Potency entry was “inactive”.
Consider `CCOC(=O)c1[nH]cnc1C(=O)Nc1ccccc1C`, for which the Potency result was “inactive”.
Take `COC(=O)C1C(=O)c2c([nH]c(C(=O)OCCSC)c2C)CC1C` (stereo unspecified): the Potency is 3.7 µM (active).
With `Cc1cccc(Cn2c(N3CCN(c4ccccc4)CC3)nc3c2c(=O)n(C)c(=O)n3C)c1` the entry was “inactive”; with `Cc1noc(/C=C/c2ccco2)c1S(=O)(=O)N1CCC(C(=O)N2CCc3ccccc32)CC1`, “inactive”.
`COc1cccc(NC(=O)c2cc(S(=O)(=O)N3CCc4ccccc43)cn2C)c1`: the Potency entry is “inactive”.
For `C=CCC(NC(=O)Cc1ccccc1)C(=O)NCCC` (stereo unspecified), the Potency result was “inactive”.
The result for `CCc1nnc(NC(=O)Cc2cccs2)s1` reads “inactive”.
With `Cc1c(C(=O)Nc2ccccn2)oc2ccc(Br)cc12`, the Potency entry was “inactive”.
